Among the data in PubChem BioAssay (EPA / NIEHS) are outcome and AC50 values, retold here.

As a reminder, the AC50 is the concentration at which the activity in the assay is half-maximal.

Test [1] can be described thus: ATG_CRE_CIS: Attagene CIS-FACTORIAL HepG2 Assay for human cAMP Responsive Element (CRE) binding protein 3 (AID 2282926). To be noted: HepG2 CRE cis-reporter, Attagene multiplexed mRNA; actives raise or lower the signal. The gist of the method: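 Endogenous CRE-binding activity in HepG2 is reported through a cis-regulated transfected reporter. Following a day of exposure, mRNA levels are determined by reverse transcription PCR and fluorescent fragment analysis; fits run in both directions versus DMSO.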

Test [2] addresses CCAAT/enhancer-binding protein beta (Homo sapiens) (UniProt P17676). Put plainly: ATG_C_EBP_CIS: Attagene CIS-FACTORIAL HepG2 Assay for human CCAAT/Enhancer Binding Protein (C/EBP) beta (AID 2282927). The conditions noted are these: HepG2 Attagene cis-factorial transcription factor reporter; actives raise or lower the signal. The gist of the method: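 HepG2, transient MRTU transfection, 24 h treatment. RT-PCR plus CE fluorescence; DMSO negative control, bidirectional fit.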

Test [3] can be described thus: ATG_CMV_CIS: Attagene CIS-FACTORIAL HepG2 Assay for human CMV (Internal Marker) (AID 2282928).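 Further: endpoint acts as a background internal control marker rather than a target.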 To be noted: HepG2 CMV promoter reporter, transcription factor profiling; actives raise or lower the signal. Put shortly:
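Cell system: HepG2, transiently transfected multiple reporter units under cis promoters. Exposure: 24 h. Detection: RT-PCR, FAM labeling, HpaI digestion, capillary electrophoresis. Analysis: bidirectional, DMSO baseline.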

Test [4] can be described thus: ATG_DR4_LXR_CIS: Attagene CIS-FACTORIAL HepG2 Assay for human Liver X Receptor (LXR), DR4 submotif (AID 2282929). The conditions noted are these: HepG2 Attagene DR4 cis-reporter, mRNA transcription; actives raise or lower the signal. Put shortly: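 Fluorescence intensity of labelled reporter cDNA fragments, separated by capillary electrophoresis, gives the signal. HepG2 cells bearing cis-regulated reporter constructs were treated 24 h; activity fitted bidirectionally relative to DMSO negative control.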

Test [5] is described as follows: ATG_AP_1_CIS: Attagene CIS-FACTORIAL HepG2 Assay for human Activator Protein 1 (AP-1) (AID 2282931). The conditions noted are these: HepG2 Attagene cis-factorial AP-1 reporter mRNA; actives raise or lower the signal. Put shortly:
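Multiplexed HepG2 reporter assay, 24 h dosing. mRNA induction detected by RT-PCR plus capillary electrophoresis. Activity fitted in both directions against DMSO.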

A short description of test [6]: ATG_AP_2_CIS: Attagene CIS-FACTORIAL HepG2 Assay for human Activator Protein 2 (AP-2) (AID 2282932). To be noted: HepG2 AP-2 cis-reporter, Attagene transcription factor profiling; actives raise or lower the signal. The gist of the method:
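HepG2 cells transiently transfected with cis-element reporter units and exposed for 24 h. Reporter mRNA measured by RT-PCR, FAM labelling, HpaI digestion and capillary electrophoresis. Changes in either direction fitted relative to DMSO.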

Test [7] can be described thus: ATG_BRE_CIS: Attagene CIS-FACTORIAL HepG2 Assay for human Bone Morphogenetic Protein (BMP) Response Element (BRE) (AID 2282933). The conditions noted are these: HepG2 BMP response element reporter, Attagene transcription factor profiling; actives raise or lower the signal. Put shortly:
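Transient MRTU transfection of human HepG2 liver cells; 24 h compound treatment; total RNA isolated, reverse-transcribed, PCR-amplified, 6-FAM labelled, HpaI-cut, capillary electrophoresis. DMSO = negative control/baseline, bidirectional fit.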

Test [8] addresses Transcription factor E2F1 (Homo sapiens) (UniProt Q01094). The test is described as follows: ATG_E2F_CIS: Attagene CIS-FACTORIAL HepG2 Assay for human E2F Transcription Factor 1 (AID 2282935). To be noted: HepG2 Attagene cis-reporter, E2F reporter RNA transcripts; actives raise or lower the signal. Put shortly:
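Endogenous E2F1 activity read through cis-promoter reporter units transfected into HepG2. After 24 h compound treatment, reporter mRNA measured by RT-PCR, HpaI digestion and capillary electrophoresis. Bidirectional fit versus DMSO.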

Test [9] can be described thus: ATG_E_Box_CIS: Attagene CIS-FACTORIAL HepG2 Assay for human Enhancer Box (E-box) (AID 2282936). To be noted: HepG2 E-box cis-reporter transcription, actives raise or lower the signal. Put shortly: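 HepG2 cells transiently transfected with multiplexed cis-element reporter units, dosed 24 h; reporter mRNA quantified by RT-PCR, 6-FAM labelling, HpaI digestion and capillary electrophoresis. E-box (USF1) signal fitted bidirectionally vs DMSO.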

The nature of test [10]: ATG_M_61_CIS: Attagene CIS-FACTORIAL HepG2 Assay for M61 Transcription Factor (Internal Marker) (AID 2282937). The conditions noted are these: HepG2 Attagene CIS-FACTORIAL M61 internal marker reporter; actives raise or lower the signal. Put shortly: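 Endogenous transcription factor activity in HepG2 is read through transiently transfected cis-element reporter units. After 24 h dosing, RNA undergoes reverse transcription, PCR and primer extension with 6-FAM before capillary electrophoresis; DMSO-referenced bidirectional fit.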

Test [11] in a line: ATG_EGR_CIS: Attagene CIS-FACTORIAL HepG2 Assay for human Early Growth Response 1 (EGR1) (AID 2282938). To be noted: HepG2 Attagene CIS-FACTORIAL EGR reporter mRNA; actives raise or lower the signal. Put shortly:
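Activity is taken as induction or loss of reporter mRNA versus DMSO, fitted bidirectionally. Transcripts from cis-regulated reporter units in transiently transfected HepG2 were measured after 24 h by RT-PCR with capillary electrophoresis.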

Test [12] can be described thus: ATG_Ets_CIS: Attagene CIS-FACTORIAL HepG2 Assay for human Erythroblast Transformation Specific (ETS) (AID 2282941). The conditions noted are these: HepG2 ETS cis-reporter transcription, actives raise or lower the signal. Put shortly:
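After transient cis-reporter transfection, HepG2 cells receive test chemical for 24 h. Reporter mRNA levels, measured by RT-PCR and capillary electrophoresis fluorescence, are analysed bidirectionally relative to the DMSO baseline.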

Test [13] addresses Hepatocyte nuclear factor 3-beta (Homo sapiens) (UniProt Q9Y261). The test is described as follows: ATG_FoxA2_CIS: Attagene CIS-FACTORIAL HepG2 Assay for human Forkhead box A2 (FOXA2) (AID 2282942). The conditions noted are these: HepG2 cis-reporter transcription factor activity, 24 h; actives raise or lower the signal. Put shortly:
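Reporter transcript induction is measured by fluorescence after capillary electrophoresis of RT-PCR products from HepG2 cells exposed 24 h. Cis-regulated reporter units report endogenous factor activity; curves fitted both directions against DMSO.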

Test [14] can be described thus: ATG_FoxO_CIS: Attagene CIS-FACTORIAL HepG2 Assay for human Forkhead box O (FoxO) (AID 2282943). The conditions noted are these: HepG2 Attagene cis-reporter, FoxO element, mRNA; actives raise or lower the signal. Put shortly: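 Transfected HepG2 reporter cells exposed to test chemical for 24 h; reporter RNA measured by reverse transcription, PCR and fluorescent capillary electrophoresis; curves fitted for increases and decreases against DMSO.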

Test [15] is described as follows: ATG_GATA_CIS: Attagene CIS-FACTORIAL HepG2 Assay for human GATA Binding Protein (AID 2282944). The conditions noted are these: HepG2 GATA cis-element reporter, Attagene multiplex mRNA; actives raise or lower the signal. Put shortly: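 Transient MRTU transfection, HepG2, 24 h compound exposure. Total RNA → oligo(dT) RT → PCR → 6-FAM primer extension → HpaI cut → CE. Bidirectional fit vs DMSO.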

Test [16] can be described thus: ATG_GLI_CIS: Attagene CIS-FACTORIAL HepG2 Assay for human Zinc Finger Protein GLI1 (AID 2282945). To be noted: HepG2, Attagene cis-factorial reporter mRNA, GLI element; actives raise or lower the signal. The gist of the method:
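Transiently transfected HepG2 cells report endogenous transcription factor activity via cis-element-driven reporter units. After 24 h compound exposure, reporter mRNA was measured by RT-PCR with capillary electrophoresis; bidirectional fitting against DMSO baseline.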

The target in test [17] is Retinoic acid receptor alpha (Homo sapiens) (UniProt P10276). Put plainly: ATG_DR5_RAR_CIS: Attagene CIS-FACTORIAL HepG2 Assay for human Retinoic Acid Receptor Alpha (RARE), DR5 submotif (AID 2282934). The conditions noted are these: HepG2 Attagene cis-factorial RARE DR5 reporter, mRNA; actives raise or lower the signal. Put shortly: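 After 24 h of chemical exposure, transiently transfected HepG2 cells were lysed for total RNA; the DR5-regulated reporter transcript was quantified via RT-PCR and capillary electrophoresis, with activity fitted bidirectionally against DMSO.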

Test [18] in a line: ATG_M_19_CIS: Attagene CIS-FACTORIAL HepG2 Assay for M19 Transcription Factor (Internal Marker) (AID 2282939). To be noted: HepG2 Attagene CIS-FACTORIAL M19 internal marker reporter; actives raise or lower the signal. The gist of the method: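 Transfect HepG2 with MRTU reporter library → dose chemical, 24 h → isolate total RNA, reverse-transcribe with oligo(dT) → PCR, 6-FAM label, HpaI cut (2 h, 37 C) → capillary electrophoresis. Bidirectional fit vs DMSO.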

Test [19] is described as follows: ATG_ERE_CIS: Attagene CIS-FACTORIAL HepG2 Assay for Estrogen Response Element (ERE) (AID 2282940). To be noted: HepG2 ERE cis-reporter, Attagene RNA transcript; actives raise or lower the signal. The gist of the method: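 Transient MRTU transfection of human HepG2; cis-element promoters; 24 h dosing; total RNA → RT (oligo dT) → PCR → 6-FAM primer extension → HpaI digest → CE fluorescence. Bidirectional fit, DMSO baseline.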

Active and inactive are the calls of the source. How the source made its calls: active means hit-call score of the fitted dose curve at least 0.9, where 1 is the maximum; inactive means score below 0.9.

CCAAT/enhancer-binding protein beta (Homo sapiens), sequence (P17676 whole entry, looked up): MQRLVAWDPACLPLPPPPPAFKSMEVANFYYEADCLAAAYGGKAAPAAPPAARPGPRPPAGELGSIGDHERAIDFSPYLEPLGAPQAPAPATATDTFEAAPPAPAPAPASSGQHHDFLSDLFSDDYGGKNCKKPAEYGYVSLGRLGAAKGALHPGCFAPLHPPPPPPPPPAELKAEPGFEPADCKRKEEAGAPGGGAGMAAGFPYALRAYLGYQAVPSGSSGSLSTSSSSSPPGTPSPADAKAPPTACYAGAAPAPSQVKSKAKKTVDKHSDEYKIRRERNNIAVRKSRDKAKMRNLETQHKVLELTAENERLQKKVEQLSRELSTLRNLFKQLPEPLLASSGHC
Transcription factor E2F1 (Homo sapiens), sequence (Q01094 whole entry, looked up): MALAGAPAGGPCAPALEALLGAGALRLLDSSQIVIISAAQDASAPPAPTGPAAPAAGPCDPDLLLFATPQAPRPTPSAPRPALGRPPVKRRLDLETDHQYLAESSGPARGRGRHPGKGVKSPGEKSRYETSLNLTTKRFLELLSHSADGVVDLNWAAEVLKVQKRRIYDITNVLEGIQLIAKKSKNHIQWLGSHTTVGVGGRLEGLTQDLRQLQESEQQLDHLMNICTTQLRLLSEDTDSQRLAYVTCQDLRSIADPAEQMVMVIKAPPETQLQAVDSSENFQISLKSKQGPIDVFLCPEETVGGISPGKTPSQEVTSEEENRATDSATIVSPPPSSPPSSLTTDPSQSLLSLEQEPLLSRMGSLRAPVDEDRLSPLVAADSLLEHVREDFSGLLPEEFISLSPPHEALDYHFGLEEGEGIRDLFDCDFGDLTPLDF
Hepatocyte nuclear factor 3-beta (Homo sapiens), sequence (Q9Y261 whole entry, looked up): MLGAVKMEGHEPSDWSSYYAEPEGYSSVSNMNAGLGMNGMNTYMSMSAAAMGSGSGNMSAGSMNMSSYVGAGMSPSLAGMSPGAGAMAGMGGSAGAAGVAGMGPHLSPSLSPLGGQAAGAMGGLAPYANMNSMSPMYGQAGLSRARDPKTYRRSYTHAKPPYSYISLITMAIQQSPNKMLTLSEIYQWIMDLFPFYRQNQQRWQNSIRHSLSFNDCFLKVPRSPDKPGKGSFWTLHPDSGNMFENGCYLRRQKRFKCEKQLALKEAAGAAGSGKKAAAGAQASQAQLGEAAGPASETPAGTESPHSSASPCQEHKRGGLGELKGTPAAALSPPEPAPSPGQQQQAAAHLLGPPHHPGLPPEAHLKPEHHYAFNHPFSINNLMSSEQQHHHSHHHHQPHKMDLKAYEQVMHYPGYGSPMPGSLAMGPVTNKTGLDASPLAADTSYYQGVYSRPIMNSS
Retinoic acid receptor alpha (Homo sapiens), sequence (P10276 whole entry, looked up): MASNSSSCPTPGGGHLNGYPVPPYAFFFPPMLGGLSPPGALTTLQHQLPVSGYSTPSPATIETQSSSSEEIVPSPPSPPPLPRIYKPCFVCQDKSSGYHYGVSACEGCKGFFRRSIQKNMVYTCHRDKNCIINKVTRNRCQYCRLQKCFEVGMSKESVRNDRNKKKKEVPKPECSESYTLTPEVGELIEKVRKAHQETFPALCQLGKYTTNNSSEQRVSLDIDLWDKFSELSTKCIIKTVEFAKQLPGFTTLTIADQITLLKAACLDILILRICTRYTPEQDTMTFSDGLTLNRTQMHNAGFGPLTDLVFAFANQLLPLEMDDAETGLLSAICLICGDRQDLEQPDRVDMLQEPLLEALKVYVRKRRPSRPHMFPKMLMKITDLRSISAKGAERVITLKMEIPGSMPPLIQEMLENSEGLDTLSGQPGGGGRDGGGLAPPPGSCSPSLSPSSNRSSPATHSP

For the molecule `CCCCC(CC)COCCC#N` (configuration not stated), the call in test [1], in test [2], in [3], in test [4], in [5] and in [6] was inactive. Besides, the molecule was classed as inactive in test [7], in [8], in test [9], in test [10], in [11] and in test [12]. For the same molecule, the molecule was classed as inactive in [13], in test [14], in test [15] and in test [16].

Regarding `CC(C)=CCC[C@](C)(O)[C@@H]1CC=C(C)CC1`, the result in [1], in test [2], in [4], in test [5], in test [6] and in test [7] was inactive. Further, the outcome in test [17], in [8], in test [9], in test [10], in test [11] and in test [18] was inactive. Besides, the molecule was classed as inactive in test [12], in [13], in test [14], in test [15] and in [16]. In test [3], the AC50 was 49.5 µM (active).

For `Cc1ccc(C=O)cc1`, the molecule was called inactive in [1], in test [2], in test [3], in test [4], in test [5] and in [6]. Further, the molecule was called inactive in test [7], in [8], in test [9], in test [11], in test [18] and in test [19]. Besides, the molecule was classed as inactive in test [12], in [13], in [14] and in [16].

Consider `COc1ccc(Nc2ccccc2)c(C)c1`, for which the outcome in test [1], in test [2], in [6], in test [8], in test [9] and in test [10] was inactive. In addition, the outcome in test [11], in test [18], in test [12], in test [13], in [14] and in [15] was inactive. Also, in [16], the outcome was inactive. Besides, the AC50 in test [3] was 100 µM (active); in test [4], 46 µM (active); in test [5] it was 139 µM (active); in [7] it was 149 µM (active).
